Among all 380,000 compounds or so, about 1,300 (0.34%) were called active. This is one part of a sample in which actives are shown more often than they occur. Unmarked numbers belong to inactive results.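 Rule for the calls: active = drop in luminescence signal, shown as inhibition above about 50% in the replicate tests (limit read from the data, passing the limit was not always enough); inconclusive = probably only some replicates passing the limit; inactive = the rest.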
tested on: Drosophila bursicon receptor LGR2 (rickets); experiment: inhibitors of bursicon-induced LGR2 CRE-luciferase signal, primary screen, cell-based, HEK293, CRE-luciferase reporter, bursicon stimulation (AID 720647); conditions: bursicon-stimulated, 4 h, at 9.99 µM, active compounds read high;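 note: agonist challenge used bursicon conditioned medium at about half maximal strength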

Structure (SMILES)	inhibition
O=C(Cc1ccccn1)N1CCCCN2[C@@H](CO)[C@@H](c3ccc(C#Cc4ccccc4)cc3)[C@@H]2C1	-13.4%
COc1ccc2c(c1)[C@@]13CCCCC1[C@@H](C2)NCC3 (stereo not given in full)	15.4%
COC1C(O)C(C)OC(OC2CCC3(C=O)C(CCC4C3CCC3(C)C(C5=CC(=O)OC5)CCC43O)C2)C1O (stereo not given)	83.8% (active)
C[C@]12CCC3C(CC[C@H]4C[C@@H](O)CC[C@]34C)C1CC[C@@H]2O (stereo not given in full)	4.33%
COc1cccc(-c2ccc([C@H]3[C@H]4CN(C(=O)Cc5ccncc5)CCCCN4[C@H]3CO)cc2)c1	-6.52%
COc1ccc(C#Cc2ccc([C@H]3[C@H](CO)N4CCCCN(C(=O)Cc5ccccc5)C[C@@H]34)cc2)cc1	10.8%
COC(=O)[C@@H]1[C@@H](CO)[C@@H]2Cn3c(ccc(-c4ccc(F)cc4)c3=O)[C@H]1N2C(C)=O	-7.85%
CCC(C)NC1(c2ccccc2)CCCCC1 (stereo not given)	-0.048%
O=C(Cc1ccccc1)N1CCCCN2[C@H](CO)[C@H](c3ccc(C#Cc4ccccc4)cc3)[C@H]2C1	0.501%
C[C@]12CC[C@H](O)C[C@H]1CC[C@@H]1C2CC[C@]2(C)[C@@H](C3=CC(=O)OC3)[C@@H](O)C[C@]12O (stereo not given in full)	75.1% (active)
CCN(CC)C(=O)[C@@H]1C=C2c3cccc4[nH]c(Br)c(c34)C[C@H]2N(C)C1	9.95%
Cc1cc(N2CCNC[C@@H]2C)ccc1N1CC[C@H](O)C1	-14.4%
O=C(Cc1ccncc1)N1CCCCN2[C@@H](CO)[C@H](c3ccc(C#CC4(O)CCCC4)cc3)[C@@H]2C1	-0.939%
COC(=O)[C@H]1[C@H](CO)[C@H]2Cn3c(cccc3=O)[C@H]2N1CC1CC1	26.9%
COC(=O)[C@@H]1[C@@H](CO)[C@@H]2Cn3c(ccc(-c4cccc(C(=O)N(C)C)c4)c3=O)[C@H]1N2C(=O)NC(C)C	31.6%
C[C@]12CCC3C(CC[C@H]4C[C@@H](O)CC[C@]34C)C1C[C@@H](O)[C@H]2O (stereo not given in full)	21.8%
CN1CCN(c2cc(N3CCNCC3)ccc2[N+](=O)[O-])CC1	1.9%
CCC(C)(O)C(=O)OC1C(=O)OC2CC3C(C)=CC(=O)C(O)C3(C)C3C4(O)OCC23C1C(C)C4O (stereo not given)	101% (active)
C/C=C/c1ccc(C2[C@@H]3CN(Cc4cncnc4)C[C@H]2N3)cc1 (stereo not given in full)	-8.19%
COc1cccc(-c2nc3ccc(N4CCN(C)CC4)cc3[nH]2)c1	88.7% (active)
CCOc1ccc(-c2cc(C)[n+](CCN(CC)CC)c(-c3ccc(OCC)cc3)c2)cc1	60.4% (active)
O=S(=O)(c1ccccc1)N1CCC2CCNC2C1 (stereo not given)	8.51%
O=C(Cc1ccccn1)N1CCCCN2[C@H](C1)[C@H](c1ccc(-c3ccccc3F)cc1)[C@@H]2CO	20.2%
CS(=O)(=O)N1CCC2CCNC2C1 (stereo not given)	-1.04%
Clc1ccc([C@@H]2CC3CCC2N3)cn1 (stereo not given in full)	7.28%
